# Assay results: PubChem BioAssay (EPA / NIEHS)
# Inconclusive results are not listed. Calls of active or inactive are those of the source. Rule for the calls, unless noted: active = hit-call score of the fitted dose curve at least 0.9, where 1 is the maximum; inconclusive = response in the unintended direction; inactive = score below 0.9.
# Experiments:
# [1] = CEETOX_H295R_TESTO_noMTC: CeeTox H295R High-throughput Steroidogenesis Assay for Testosterone (TESTO), maximum tolerated concentration (MTC) filtered results only (AID 2283924; active = hit-call score of the fitted dose curve at least 0.9, where 1 is the maximum; inactive = score below 0.9); settings: actives raise or lower the signal
# Summary of the method: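 H295R cells prestimulated 48 h with 10 uM forskolin, then exposed 48 h to chemicals in 0.1% DMSO final. Testosterone in medium quantified by MTBE extraction and HPLC-MS/MS; bidirectional fit versus DMSO, concentrations […] filtered by MTT-based maximum tolerated concentration.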
# [2] = CEETOX_H295R_ESTRONE_noMTC: CeeTox H295R High-throughput Steroidogenesis Assay for Estrone, maximum tolerated concentration (MTC) filtered results only (AID 2283921; active = hit-call score of the fitted dose curve at least 0.9, where 1 is the maximum; inactive = score below 0.9); settings: actives raise or lower the signal
# Summary of the method: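 H295R cells prestimulated 48 h with 10 uM forskolin, then exposed 48 h to chemical in 0.1% DMSO; medium estrone measured by HPLC-MS/MS after MTBE extraction and dansyl derivatization, fitted bidirectionally versus DMSO without MTT-based MTC filtering.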
# THRA (gene 7067) = THRA (gene 7067) (UniProt P10827); assay: TOX21_TRA_COA_Agonist_Followup_ratio: Tox21 Thyroid Hormone Receptor alpha Agonism through Coactivator Recruitment Follow-Up Assay, Ratio (AID 2283948; active = hit-call score of the fitted dose curve at least 0.9, where 1 is the maximum; inactive = score below 0.9)
# Sequence of THRA (gene 7067) (P10827 whole entry, looked up, the tested form may be a part): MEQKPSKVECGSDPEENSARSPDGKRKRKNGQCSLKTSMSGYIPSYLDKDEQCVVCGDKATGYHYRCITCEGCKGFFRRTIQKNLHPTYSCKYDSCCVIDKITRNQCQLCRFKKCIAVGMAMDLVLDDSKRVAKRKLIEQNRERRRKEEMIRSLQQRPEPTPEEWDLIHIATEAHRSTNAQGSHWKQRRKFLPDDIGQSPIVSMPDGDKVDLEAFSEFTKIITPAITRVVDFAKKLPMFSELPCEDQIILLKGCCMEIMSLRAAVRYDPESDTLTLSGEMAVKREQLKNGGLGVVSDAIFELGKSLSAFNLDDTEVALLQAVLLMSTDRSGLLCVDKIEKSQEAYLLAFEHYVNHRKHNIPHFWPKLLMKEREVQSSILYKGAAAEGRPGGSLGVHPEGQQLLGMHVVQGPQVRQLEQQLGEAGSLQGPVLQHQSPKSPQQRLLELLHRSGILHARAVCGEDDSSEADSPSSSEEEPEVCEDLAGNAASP
# Summary of the method: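 Cell-free TR-FRET coactivator recruitment: GST-tagged TRα LBD (2.5 nM) with 0.10% BSA was incubated with compound, then fluorescein-SRC-2 peptide (200 nM) and Tb-anti-GST antibody (2 nM) added. 520:495 nm ratio normalized to DMSO (0%) and T3 (100%).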
# PGR (gene 5241) [3] = biological target: PGR (gene 5241) (UniProt P06401); assay: TOX21_PR_BLA_Followup_Antagonist_ratio: Tox21 HEK293 Progesterone Receptor (PR) Antagonism Beta-lactamase Follow-Up Assay, Ratio (AID 2283934)
# Sequence of PGR (gene 5241) (P06401 whole entry, looked up): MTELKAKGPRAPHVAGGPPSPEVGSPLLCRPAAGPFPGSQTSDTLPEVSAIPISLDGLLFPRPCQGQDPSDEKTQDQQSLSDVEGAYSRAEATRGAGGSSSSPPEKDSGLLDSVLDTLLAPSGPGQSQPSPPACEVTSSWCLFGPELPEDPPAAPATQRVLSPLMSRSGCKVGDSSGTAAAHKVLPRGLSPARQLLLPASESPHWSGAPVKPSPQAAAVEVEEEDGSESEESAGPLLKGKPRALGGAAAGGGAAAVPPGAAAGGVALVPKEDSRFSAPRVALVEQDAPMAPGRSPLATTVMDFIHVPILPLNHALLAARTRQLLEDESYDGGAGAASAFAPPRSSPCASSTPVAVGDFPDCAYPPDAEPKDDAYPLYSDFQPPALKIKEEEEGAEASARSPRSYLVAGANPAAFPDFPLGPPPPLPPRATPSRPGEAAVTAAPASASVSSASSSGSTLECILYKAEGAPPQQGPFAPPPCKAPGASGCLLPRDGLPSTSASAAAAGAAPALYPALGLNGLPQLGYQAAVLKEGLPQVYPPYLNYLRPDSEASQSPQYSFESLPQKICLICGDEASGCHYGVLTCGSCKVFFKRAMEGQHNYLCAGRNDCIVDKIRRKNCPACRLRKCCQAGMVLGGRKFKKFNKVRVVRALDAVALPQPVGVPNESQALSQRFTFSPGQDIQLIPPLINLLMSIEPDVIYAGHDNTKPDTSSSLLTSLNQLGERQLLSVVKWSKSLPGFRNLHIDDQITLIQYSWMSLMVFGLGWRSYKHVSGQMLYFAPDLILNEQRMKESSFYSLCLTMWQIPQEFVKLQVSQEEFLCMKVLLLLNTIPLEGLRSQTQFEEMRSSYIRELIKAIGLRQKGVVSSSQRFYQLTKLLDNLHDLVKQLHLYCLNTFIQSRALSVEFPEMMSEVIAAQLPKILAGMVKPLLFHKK
# Summary of the method: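 HEK293T PR-UAS-bla, 2% CS-FBS; 6 hr plating, then cpd + R5020 (1 nM final), 16 hr 37C/5% CO2. B/G FRET substrate 2 h RT. Ratio ch2/ch1 vs DMSO; CellTiter-Glo viability multiplexed, autofluorescence checked.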
# [4] = TOX21_PR_BLA_Followup_Agonist_viability: Viability Assessment in the Tox21 HEK293 Progesterone Receptor (PR) Agonism Beta-lactamase Follow-Up Assay (AID 2283935);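 note: cells exposed to compound for 16 hr at 37 °C; signal loss means lower viability so actives are cytotoxic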
# Summary of the method: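 HEK293T PR-UAS-bla, 3,000 cells/well, 2% CS-FBS; 6 hr pre-incubation; cpd in DMSO, 16 hr 37C; LiveBLAzer 2 hr RT, then CellTiter-Glo 30 min RT, luminescence. Decrease = lost viability.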
# [5] = TOX21_PR_BLA_Followup_Antagonist_viability: Viability Assessment in the Tox21 HEK293 Progesterone Receptor (PR) Antagonism Beta-lactamase Follow-Up Assay (AID 2283936);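 note: hits lower the luminescence signal meaning cytotoxicity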
# Summary of the method: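 PR-UAS-bla HEK293T cells (3,000/well, 2% charcoal-stripped FBS) given compound plus R5020 agonist, 16 h at 37C. CellTiter-Glo added after bla read, 30 min at room temperature; luminescence loss indicates cytotoxicity.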
# [6] = TOX21_PR_LUC_Followup_Antagonist_viability: Viability Assessment in the Tox21 HEK293 Progesterone Receptor (PR) Antagonism Luciferase Follow-Up Assay (AID 2283940)
# Summary of the method: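 Multiplexed viability counter-screen: after 5 days in charcoal-stripped-FBS medium, HEK293-PR-A-luc cells are plated, pinned with DMSO-dissolved compounds for 16 h at 37C, and ATP content is quantified luminescently via CellTiter-Glo.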
# [7] = TOX21_PR_LUC_Followup_Agonist_viability: Viability Assessment in the Tox21 HEK293 Progesterone Receptor (PR) Agonism Luciferase Follow-Up Assay (AID 2283941);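 note: loss of signal means cytotoxicity so actives lower viability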
# Summary of the method: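 Cells were kept 5 days in charcoal-stripped serum medium before plating HEK293-PR-A-luc at 3,000 cells/well. After 5 h they received DMSO-dissolved compound and incubated 16 h at 37C. Viability was taken from CellTiter-Glo ATP luminescence.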
# [8] = biological target: Thyroid hormone receptor alpha (Rattus norvegicus) + Thyroid hormone receptor beta (Rattus norvegicus) (UniProt P18113+P63059); assay: TOX21_TR_LUC_GH3_Antagonist_Followup: Tox21 GH3 Thyroid Hormone Receptor Antagonism Luciferase Follow-Up Assay (AID 2283942)
# Summary of the method: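 Antagonist mode: GH3 cells seeded 1,500/well, compounds at 15 concentrations (92 uM to 5nM final) plus T3 at 1.0 nM final, 24 h at 37C. Luciferase read with ONE-Glo after 30 min at room temperature.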
# PGR (gene 5241) [9] = biological target: PGR (gene 5241) (UniProt P06401); assay: TOX21_PR_LUC_Followup_Antagonist: Tox21 HEK293 Progesterone Receptor (PR) Antagonism Luciferase Follow-Up Assay (AID 2283938);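 note: curve fitted upward as signal gain over DMSO baseline despite antagonist label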
# Summary of the method: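 Luminescence from ONE-Glo was measured 30 min after reagent addition, following 16 h exposure of HEK293-PR-A-luc cells (3,000/well, plated 5 h earlier) to DMSO-dissolved compounds at 37C; DMSO served as baseline.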
structure (smiles),measurement,setting,value
O=C(O)c1ccccc1C(=O)OCc1ccccc1,outcome,[1],inactive
c1ccc(C[n+]2cccc3ccccc32)cc1,outcome,[2],inactive
CCCCCc1ccc(N)cc1,outcome,[2],inactive
O=C1O[C@H]([C@@H](O)CO)C(O)=C1O,outcome,THRA (gene 7067),inactive
C[C@]12CC[C@@H]3c4ccc(O)cc4CC[C@H]3[C@@H]1CCC2=O,AC50,PGR (gene 5241) [3],1.42 µM (active)
same,outcome,[4],inactive
same,outcome,[5],inactive
same,outcome,[6],inactive
same,outcome,[7],inactive
COc1cc(C(=O)NC2CCN(C)CC2)ccc1Nc1ncc2c(n1)N(C1CCCC1)CC(F)(F)C(=O)N2C,AC50,[8],16.4 µM (active)
O=C(O)Cc1cc(I)c(Oc2ccc(O)c(I)c2)c(I)c1,AC50,PGR (gene 5241) [3],21.5 µM (active)
same,outcome,[4],inactive
same,outcome,[6],inactive
same,outcome,[7],inactive
Cc1ccc2oc(CN(Cc3ccccc3)C(=O)Nc3c(F)cc(F)cc3F)c(-c3ccc(Cl)cc3)c2c1,AC50,PGR (gene 5241) [3],1.95 µM (active)
same,outcome,[4],inactive
same,outcome,[5],inactive
same,AC50,PGR (gene 5241) [9],1.09 µM (active)
same,outcome,[7],inactive
CC(C)(O)c1ccc(CNC(=O)c2cccnc2Oc2ccc3nonc3c2)cc1,AC50,[2],0.0407 µM (active)
